Data reported in PubChem BioAssay (NCI).
Values joined by “and” are separate entries in the source; they are usually repeats but may differ in a detail not shown here. Identical values can stand only once. This is part of a sample that, as a whole, favours compounds with a hit. Of some 83,000 tested, about 20% had one in any assay.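 Note: values are percent growth. 100 is the growth of untreated cells, values between 100 and 0 indicate rising inhibition; between -100 and 0 indicates cell death.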 Active and inactive are the calls of the source. Rule for the calls: active = growth percent below 10; inactive = the rest.

Experiments:
Assay in all cases: NCI-60 one-dose screen, 48 h (100 = growth as untreated, 0 = no growth, -100 = all killed)
[1] = system: HCT-15 colon; conditions: 10 µM unless noted
[2] = system: HT29 colon; conditions: 10 µM unless noted
[3] = system: SNB-75 CNS; conditions: 10 µM unless noted
[4] = system: SNB-19 CNS; conditions: 10 µM unless noted
[5] = system: U251 CNS; conditions: 10 µM unless noted
[6] = system: PC-3 prostate; conditions: 10 µM unless noted
[7] = system: SK-MEL-5 melanoma; conditions: 10 µM unless noted
[8] = system: UACC-62 melanoma
[9] = system: LOX IMVI melanoma; conditions: 10 µM unless noted
[10] = system: SK-MEL-28 melanoma; conditions: 10 µM unless noted

Measured: growth

CCCCOc1ccc(Nc2cc(Cl)ccc2C(=O)O)cn1
inactive: [1] 104% and 89.1% | [2] 115% | [3] 98.7% and 115% | [4] 96.6% and 106% | [5] 98.1% and 96.9% | [6] 93.6% | [7] 99.4% and 102% | [8]; 10 µM unless noted 97.9% and 98.1% | [9] 107% and 90.5% | [10] 122% and 113%

CCCCCCCCCCCCCCCCC(C(=O)O)C(O)(CC(=O)O)C(=O)O (configuration not stated)
101% (inactive) and 8.93% (active): [5]
inactive: [1] 105% and 66.4% | [4] 110% and 15% | [6] 110% and 19.8% | [7] 107% | [10] 108%
108% (inactive) and -70.3% (active): [8]; 10 µM unless noted
93.9% (inactive) and -31.8% (active): [2]
98.8% (inactive) and -58.3% (active): [3]

O=C1OC(C(O)C(O)CO)C(O)=C1O (configuration not stated)
inactive: [1] 99.8% and 100% | [2] 102% and 96.4% | [3] 100% and 90.4% | [4] 100% and 98.4% | [5] 104% and 92.5% | [6] 93.2% and 85.3% | [7] 97.2% and 106% | [8]; 10 µM unless noted 103% and 99.8% | [10] 118% and 107%

COc1ccc2cc1Oc1ccc(cc1)C[C@H]1c3cc(c(OC)cc3CCN1C)Oc1c(OC)c(OC)cc3c1[C@H](C2)N(C)CC3
inactive: [4] 57.7% | [5] 24.2% | [6] 28.8% | [7] 21.1% | [8]; 10 µM 103% | [8]; 100 µM 80.7% and 64.2%
active: [1] 3.41% | [2] -32.7% | [3] -7.64% | [9] -43.7%

CCCCCCCCCCCCCCCc1ccc(N)c(OC2OC(CO)C(O)C(O)C2O)c1 (configuration not stated)
inactive: [1] 98.4% | [2] 103% | [4] 101% | [5] 89.7% | [6] 58.3% | [7] 111% | [8]; 10 µM unless noted 76.3% | [9] 86.3% | [10] 112%

CCCCNc1ccc(Nc2ccccc2)cc1
inactive: [1] 94.6% | [2] 51.5% | [3] 84.2% | [4] 76.4% | [5] 34.8% | [6] 50.8% | [7] 67.3% | [8]; 10 µM unless noted 60.6% | [10] 94.9%

NN1CCOC(c2ccccc2)C1 (configuration not stated)
inactive: [1] 101% | [2] 113% | [3] 109% | [4] 101% | [5] 102% | [6] 94.3% | [7] 103% | [8]; 10 µM unless noted 90.2% | [10] 112%

COc1ccc(Nc2ccc3ccccc3c2)cc1
inactive: [1] 78.2% | [2] 64.9% | [3] 64.3% | [4] 79.5% | [6] 71.5% | [7] 73.8% | [8]; 10 µM unless noted 62.1% | [9] 74.2% | [10] 89.8%

c1ccc2c(c1)OC1OC2Oc2ccccc21
inactive: [2] 95.6% | [3] 90% | [4] 97.6% | [5] 102% | [6] 91.6% | [7] 103% | [8]; 10 µM unless noted 92.5% | [9] 91.1% | [10] 103%

OCCN1CCCCCCC1
inactive: [1] 91.4% | [2] 106% | [3] 115% | [4] 101% | [6] 93.5% | [7] 102% | [8]; 10 µM unless noted 101% | [9] 103% | [10] 104%

Oc1ccc(Cc2ccccc2Cl)c(O)c1
inactive: [1] 97.2% | [2] 106% | [3] 80.5% | [4] 100% | [5] 96.2% | [6] 82.5% | [7] 97.7% | [8]; 10 µM unless noted 85.7% | [10] 110%

CC1CCC2(OC1)OC1CC3C4CC=C5CC(O)CCC5(C)C4CCC3(C)C1C2C (configuration not stated)
inactive: [1] 105% | [2] 108% | [3] 83% | [4] 96.1% | [5] 94.8% | [6] 96.4% | [7] 105% | [8]; 10 µM unless noted 90.6% | [9] 91.2% | [10] 115%

Cc1cc2ccccc2cn1
inactive: [1] 104% and 105% | [2] 109% and 102% | [3] 92.9% and 83.1% | [4] 95.3% and 97.7% | [5] 99.4% and 103% | [6] 95.3% and 96% | [7] 101% and 109% | [8]; 10 µM unless noted 92.5% and 95.2% | [9] 102% and 99.7% | [10] 109% and 200%

CCCCCCCCCCNC(=O)CI
inactive: [1] 14% | [4] 89.2% | [5] 14.3% | [8]; 10 µM unless noted 59.4% | [10] 58.4%
active: [2] -54.9% | [3] -30.7% | [6] -39.8% | [7] 3.04% | [9] -73.2%

CN1CNC(=O)NC1
inactive: [1] 109% and 101% | [2] 101% | [3] 94.8% and 110% | [4] 109% and 103% | [5] 118% and 87.5% | [6] 94% and 87.2% | [7] 113% and 95.9% | [8]; 10 µM unless noted 111% and 107% | [10] 113% and 118%

O=C1C=C(Nc2ccccc2)c2ccccc2C1=O
4.24% (active) and 97.1% (inactive): [8]; 10 µM unless noted
inactive: [1] 14.4% and 88.9% | [2] 103% and 119% | [3] 23.5% | [4] 45.3% and 95.2% | [5] 96.6% | [6] 53.8% and 76.8% | [7] 74.2% | [9] 71.6% | [10] 105% and 114%

Cc1cc(-c2ccc(N=Nc3ccc4c(S(=O)(=O)O)cc(S(=O)(=O)O)c(N)c4c3O)c(C)c2)ccc1N=Nc1ccc2c(S(=O)(=O)O)cc(S(=O)(=O)O)c(N)c2c1O
inactive: [1] 96.6% | [2] 83.6% | [3] 112% | [4] 111% | [5] 97.6% | [6] 81.9% | [7] 94.1% | [8]; 10 µM unless noted 77.3% | [9] 96.9% | [10] 120%

O=C(O)/C=C\C(=O)Nc1cccc2ccccc12
inactive: [2] 98.1% and 110% | [3] 70% and 83% | [4] 104% and 100% | [5] 94.2% and 102% | [6] 103% and 93.6% | [7] 95.3% and 108% | [8]; 10 µM unless noted 99.8% and 79.8% | [9] 102% and 104% | [10] 101% and 116%

Cl
inactive: [1] 102% | [2] 106% | [3] 96.9% | [4] 99.3% | [5] 102% | [6] 106% | [7] 105% | [8]; 10 µM unless noted 105% | [10] 136%

CC1=C/C(O)CC(=O)Cc2nc(co2)C(=O)N2CCC=C2C(=O)OC(C(C)C)C(C)/C=C\C(=O)NC/C=C\1 (configuration not stated)
inactive: [1] 90.1% | [2] 76.7% | [3] 80.8% | [4] 89.8% | [5] 92.9% | [6] 71.5% | [7] 96.7% | [8]; 10 µM unless noted 84.9% | [9] 59.6% | [10] 32.6%

CC[C@H](CC[C@@H](C)[C@H]1CC[C@H]2[C@@H]3CC=C4C[C@@H](O)CC[C@]4(C)[C@H]3CC[C@]12C)C(C)C
inactive: [1] 80.9% and 102% | [2] 101% and 109% | [3] 81.3% and 101% | [4] 99.5% and 98.1% | [5] 90.3% and 104% | [6] 106% and 98.2% | [7] 95.2% and 105% | [8]; 10 µM unless noted 96% and 101% | [10] 99.9% and 103%
